# In the supplement of paper PMC8728848:
# This excerpt belongs to a sample that is enriched for the strongest signals.
# What was measured:
# Experiment in all cases: glycan array binding signal (z-score within array); higher = stronger binding
# Conditions in all cases: glycan notation: IUPAC condensed, linker removed
# [1] = molecular target: Gal(a1-3)GalNAc
# Procedure, shortened: (§1)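 Glycan array data came from 3228 arrays in the Consortium for Functional Glycomics database, and only arrays with an available protein sequence were kept. Glycan names were put into IUPAC-condensed notation, and columns mapping to the same glycan were averaged. The binding signal is a within-array Z-score, averaged across arrays of one protein sequence run at different concentrations or buffers and across linkers. A negative Z-score can be read as non-binding.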
# [2] = molecular target: Gal(a1-4)Gal(b1-4)Glc
# Procedure, shortened: as §1
# [3] = molecular target: Gal(b1-3)GalNAc(b1-4)Gal(b1-4)Glc
# Procedure, shortened: as §1
# [4] = molecular target: Gal(b1-4)GalNAc(a1-3)[Fuc(a1-2)]Gal(b1-4)GlcNAc
# Procedure, shortened: as §1
# [5] = molecular target: Gal(b1-4)GlcNAc(b1-3)[Gal(b1-4)GlcNAc(b1-6)]GalNAc
# Procedure, shortened: as §1
# [6] = molecular target: Gal3S(b1-3)[Fuc(a1-4)]GlcNAc
# Procedure, shortened: as §1
# [7] = molecular target: Gal6S(b1-4)Glc6S
# Procedure, shortened: as §1
# [8] = molecular target: Glc(a1-4)Glc
# Procedure, shortened: as §1
# [9] = molecular target: GlcNAc(b1-2)Gal(b1-3)GalNAc
# Procedure, shortened: as §1
# [10] = molecular target: Neu5Ac(a2-3)[GalNAc(b1-4)]Gal(b1-4)Glc
# Procedure, shortened: as §1
# [11] = molecular target: Neu5Ac(a2-6)Gal(b1-4)GlcNAc(b1-3)Gal(b1-4)[Fuc(a1-3)]GlcNAc(b1-3)Gal(b1-4)[Fuc(a1-3)]GlcNAc
# Procedure, shortened: as §1
# [12] = molecular target: Neu5Ac(a2-8)Neu5Ac(a2-8)Neu5Ac(a2-3)Gal(b1-4)Glc
# Procedure, shortened: as §1
# [13] = molecular target: Neu5Gc(a2-3)Gal(b1-3)GlcNAc
# Procedure, shortened: as §1
# [14] = molecular target: Neu5Gc(a2-3)Gal(b1-4)[Fuc(a1-3)]GlcNAc
# Procedure, shortened: as §1
# [15] = molecular target: Fuc(a1-3)[Gal3S(b1-4)]Glc
# Procedure, shortened: as §1
# [16] = molecular target: Fuc(a1-3)[GalNAc(b1-4)]Gal(b1-4)GlcNAc
# Procedure, shortened: as §1
# [17] = molecular target: Gal(a1-2)Gal
# Procedure, shortened: as §1
# [18] = molecular target: Gal(a1-4)Gal(b1-4)Gal
# Procedure, shortened: as §1
# [19] = molecular target: Gal(b1-3)Gal
# Procedure, shortened: as §1
# [20] = molecular target: Gal(b1-3)GalNAc(b1-3)Gal(a1-4)Gal(b1-4)Glc
# Procedure, shortened: as §1
# [21] = molecular target: Gal(b1-3)GlcNAc(b1-3)Gal(b1-3)GlcNAc
# Procedure, shortened: as §1
# [22] = molecular target: Gal(b1-3)[Fuc(a1-4)]GlcNAc(b1-3)Gal(b1-4)GlcNAc
# Procedure, shortened: as §1
# [23] = molecular target: Gal(b1-3)[Fuc(a1-4)]GlcNAc(b1-3)Gal(b1-4)[Fuc(a1-3)]GlcNAc
# Procedure, shortened: as §1
# [24] = molecular target: Gal(b1-4)GalNAc(b1-3)[Fuc(a1-2)]Gal(b1-4)GlcNAc
# Procedure, shortened: as §1
# [25] = molecular target: Gal(b1-4)Glc6S
# Procedure, shortened: as §1
# [26] = molecular target: Gal(b1-4)GlcNAc(b1-3)Gal(b1-4)[Fuc(a1-3)]GlcNAc(b1-3)Gal(b1-4)[Fuc(a1-3)]GlcNAc
# Procedure, shortened: as §1
# [27] = molecular target: Gal3S(b1-3)GalNAc
# Procedure, shortened: as §1
# [28] = molecular target: Gal3S(b1-4)GlcNAc6S
# Procedure, shortened: as §1
# [29] = molecular target: Gal4S6S(b1-4)GlcNAc
# Procedure, shortened: as §1
# [30] = molecular target: GlcA(b1-6)Gal
# Procedure, shortened: as §1
# [31] = molecular target: GlcNAc(b1-3)Gal(b1-3)GalNAc
# Procedure, shortened: as §1
# [32] = molecular target: GlcNAc(b1-4)GlcNAc(b1-4)GlcNAc
# Procedure, shortened: as §1
# [33] = molecular target: Kdn(a2-3)Gal(b1-3)GlcNAc
# Procedure, shortened: as §1
# [34] = molecular target: Man(a1-2)Man(a1-2)Man(a1-3)[Man(a1-2)Man(a1-3)[Man(a1-2)Man(a1-6)]Man(a1-6)]Man(b1-4)GlcNAc(b1-4)GlcNAc
# Procedure, shortened: as §1
# [35] = molecular target: Neu5Ac(a2-3)Gal(b1-4)GlcNAc(b1-3)Gal(b1-4)GlcNAc
# Procedure, shortened: as §1
# [36] = molecular target: Neu5Ac(a2-3)Gal(b1-4)GlcNAc(b1-6)[Gal(b1-3)]GalNAc
# Procedure, shortened: as §1
# [37] = molecular target: Neu5Ac(a2-3)Gal6S(b1-4)[Fuc(a1-3)]GlcNAc
# Procedure, shortened: as §1
# [38] = molecular target: Neu5Ac(a2-8)Neu5Ac(a2-8)Neu5Ac(a2-8)Neu5Ac(a2-3)[GalNAc(b1-4)]Gal(b1-4)Glc
# Procedure, shortened: as §1
Binder,glycan array binding signal (z-score) [1],glycan array binding signal (z-score) [2],glycan array binding signal (z-score) [3],glycan array binding signal (z-score) [4],glycan array binding signal (z-score) [5],glycan array binding signal (z-score) [6],glycan array binding signal (z-score) [7],glycan array binding signal (z-score) [8],glycan array binding signal (z-score) [9],glycan array binding signal (z-score) [10],glycan array binding signal (z-score) [11],glycan array binding signal (z-score) [12],glycan array binding signal (z-score) [13],glycan array binding signal (z-score) [14],glycan array binding signal (z-score) [15],glycan array binding signal (z-score) [16],glycan array binding signal (z-score) [17],glycan array binding signal (z-score) [18],glycan array binding signal (z-score) [19],glycan array binding signal (z-score) [20],glycan array binding signal (z-score) [21],glycan array binding signal (z-score) [22],glycan array binding signal (z-score) [23],glycan array binding signal (z-score) [24],glycan array binding signal (z-score) [25],glycan array binding signal (z-score) [26],glycan array binding signal (z-score) [27],glycan array binding signal (z-score) [28],glycan array binding signal (z-score) [29],glycan array binding signal (z-score) [30],glycan array binding signal (z-score) [31],glycan array binding signal (z-score) [32],glycan array binding signal (z-score) [33],glycan array binding signal (z-score) [34],glycan array binding signal (z-score) [35],glycan array binding signal (z-score) [36],glycan array binding signal (z-score) [37],glycan array binding signal (z-score) [38]
"IRp60B (Homo sapiens), Q9UGN4-3 (protein) MWLPWALLLLWVPAGDHSELSQNPKQAATQSELHYANLELLMWPLQEKPAPPREVEVEYSTVASPREELHYASVVFDSNTNRIAAQRPREEEPDSDYSVIRKT",0.074,5.38,2.68,-0.378,4.42,4.5,-0.421,-0.26,-0.44,-0.323,1.2,1.18,-0.475,-0.107,–,–,–,–,–,–,–,–,–,–,–,–,–,–,–,–,–,–,–,–,–,–,–,–
"C-Reactive Protein (Homo sapiens), P02741 (protein) MEKLLCFLVLTSLSHAFGQTDMSRKAFVFPKESDTSYVSLKAPLTKPLKAFTVCLHFYTELSSTRGYSIFSYATKRQDNEILIFWSKDIGYSFTVGGSEILFEVPEVTVAPVHICTSWESASGIVEFWVDGKPRVRKSLKKGYTVGAEASIILGQEQDSFGGNFEGSQSLVGDIGNVNMWDFVLSPDEINTIYLGGPFSPNVLNWRALKYEVQGEVFTKPQLWP",–,–,–,-0.454,–,–,–,–,–,–,–,–,–,–,0.735,-0.478,-0.469,-0.603,-0.554,-0.576,1.62,-0.4,-0.468,-0.521,0.381,0.095,0.199,1.48,2.24,-0.49,-0.505,1.94,-0.402,-0.496,-0.055,1.51,0.578,0.158
